From PubChem
This is one part of a sample in which hits are shown more often than they occur.
ALR inh – blocks human ALR sulfhydryl oxidase activity | AID 485317 | inhibition, % (no concentration beside the values) | purified ALR, DTT oxidation, H2O2 HRP-luminol luminescence | 290,000 tested, 3.8% active;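 active = mean replicate inhibition above about 79%, with every replicate also reaching it, limit read from the data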
Target sequence (P55789 whole entry, looked up): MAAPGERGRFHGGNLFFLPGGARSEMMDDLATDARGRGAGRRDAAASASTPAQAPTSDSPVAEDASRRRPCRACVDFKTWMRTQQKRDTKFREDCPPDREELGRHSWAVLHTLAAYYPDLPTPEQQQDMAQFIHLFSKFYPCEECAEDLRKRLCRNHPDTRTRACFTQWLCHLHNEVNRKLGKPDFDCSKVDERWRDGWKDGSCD
NRP1-CendR mod – modulators of CendR peptide binding to human neuropilin-1; O14786; FAM-RPARPAR peptide binding to NRP-1, fluorescence polarization; inhibition, % at 25 µM; 360,000 tested, 0.85% active; AID 602438;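 active = inhibition or corrected inhibition above about 18%, plus a signal ratio from 0.5 to 1.5, limit read from the data, passing the limit was not always enough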
PglD inh – PglD (C. jejuni) enzyme inhibition; purified PglD enzyme, DTNB colorimetric CoA detection; 360,000 tested, 0.098% active; inhibition, % at 12.5 µM; in the data active = inhibition above about 16%, passing the limit was not always enough
ARNT TACC3 PPI – disrupts binding between human ARNT and TACC3; AlphaScreen His-ARNT PAS-B/GST-TACC3 binding, luminescence; TACC3 fragment carries E629A point mutation; inhibition, % at 9.99 µM; 390,000 tested, 0.66% active; AID 623870; Q9Y6A5;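 active = mean inhibition of replicates at least 50% and at least half of replicates each reaching 50%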
PDI inh – inhibitors of human protein disulfide isomerase; inhibition, % at 10 µM; P07237; AID 588391; PDI insulin aggregation turbidity, A650, 90 min; 350,000 tested, 0.052% active;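 active = mean inhibition across replicates of 30% or more, whatever share of single replicates reach that level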
Target sequence (P07237 whole entry, looked up): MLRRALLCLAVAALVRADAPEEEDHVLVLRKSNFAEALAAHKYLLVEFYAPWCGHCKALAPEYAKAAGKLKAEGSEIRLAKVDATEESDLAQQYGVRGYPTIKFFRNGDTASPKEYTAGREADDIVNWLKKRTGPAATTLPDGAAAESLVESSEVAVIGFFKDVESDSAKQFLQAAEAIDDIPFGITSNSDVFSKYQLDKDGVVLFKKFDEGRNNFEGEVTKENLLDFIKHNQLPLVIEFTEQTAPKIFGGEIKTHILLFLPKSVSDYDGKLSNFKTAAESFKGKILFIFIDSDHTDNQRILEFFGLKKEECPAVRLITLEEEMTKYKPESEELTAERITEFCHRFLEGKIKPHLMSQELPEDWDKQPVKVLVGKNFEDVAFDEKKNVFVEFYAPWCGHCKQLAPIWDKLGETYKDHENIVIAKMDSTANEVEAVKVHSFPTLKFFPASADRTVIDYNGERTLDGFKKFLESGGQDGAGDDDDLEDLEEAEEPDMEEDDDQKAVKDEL
ERp5 block – blocks human ERp5 reductase activity on insulin | Q15084 | ERp5 insulin aggregation, absorbance 650 nm, 90 min | inhibition, % at 9.99 µM | 350,000 tested, 0.05% active;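 active = mean replicate inhibition above about 25%, with every replicate also reaching it, limit read from the data, passing the limit was not always enough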
Of the large screens only hits and unclear results are named; the others gave an inactive call.

O=C(C[C@H]1C=C[C@H](NC(=O)c2ccncc2)[C@@H](CO)O1)Nc1ccccc1	none (no result: ALR inh, NRP1-CendR mod, PglD inh, ARNT TACC3 PPI, PDI inh)
COc1ccc(C2c3[nH]c4ccccc4c3C[C@H]3C(=O)N(c4ccccc4C(=O)N4CCC(C(=O)O)CC4)C(=O)N23)cc1 (stereo partly specified)	none (no result: PDI inh)
Cc1sc(Cc2nc(O)cs2)nc1-c1ccccc1	ALR inh 97 (no result: ARNT TACC3 PPI)
Cc1noc(C)c1S(=O)(=O)Nc1ccc2c(c1)CC(=O)N([C@@H](C)CO)C[C@@H](C)[C@@H](CN(C)C(=O)NC1CCCCC1)O2	none (no result: ALR inh, NRP1-CendR mod, PDI inh)
Nc1cccc(/C=C/c2ccncc2)c1	ALR inh 99.1 (no result: PglD inh, ARNT TACC3 PPI)
CCCNC(=O)C[C@@H]1CC[C@@H]2[C@@H](COc3ccc(NC(=O)NCCC)cc3C(=O)N2C)O1	none (no result: ALR inh, NRP1-CendR mod, PglD inh, ARNT TACC3 PPI, PDI inh)
COc1ccc(C(=O)NNS(=O)(=O)c2ccc(OC)cc2)cc1	ALR inh 87.2
CC(C)CN1CCC(=O)N([C@H](CSc2ccc(Br)cc2)c2ccccc2)CC1	none
COc1ccc(S(=O)(=O)N(C)C[C@H]2Oc3ccc(NC(=O)c4ccncc4)cc3C(=O)N([C@H](C)CO)C[C@H]2C)cc1	none (no result: ALR inh, NRP1-CendR mod, PDI inh)
Cc1ccccc1-n1ccnc1SCC(=O)O	none (no result: ERp5 block)
Cc1cc(C)c(C(=O)c2cccs2)c(C)c1	none (no result: ALR inh)
CN1C[C@@H]2C(c3ccc(Cl)nc3)C3(c4ccccc4)CC2(C3)[C@H]1c1ccccc1 (stereo partly specified)	NRP1-CendR mod 23
CC(=O)c1ccc(N/N=C2/CCCNC2=O)cc1	ALR inh 99.4
COc1cccc(C2CC(c3ccccc3Cl)n3nnnc3N2)c1 (stereo unspecified)	none (no result: ERp5 block)
C[C@H](CO)N1C[C@H](C)[C@H](CN(C)C(=O)Nc2cccc3ccccc23)Oc2ccc(NC(=O)Cn3cnnn3)cc2C1=O	none (no result: ALR inh, NRP1-CendR mod, PDI inh)
COc1cc(NC(=O)N2c3ccccc3Sc3ccccc32)c(C(=O)O)cc1OC	ALR inh 99
Cc1noc(C)c1S(=O)(=O)N(C)C[C@@H]1OCCCC[C@@H](C)Oc2ccc(NC(=O)Cc3ccccc3)cc2C(=O)N([C@@H](C)CO)C[C@H]1C	none (no result: ALR inh, NRP1-CendR mod, PDI inh)
O=C(C[C@@H]1C=C[C@H](NS(=O)(=O)c2ccccc2)[C@@H](CO)O1)N1CCC(Cc2ccccc2)CC1	none (no result: ALR inh, NRP1-CendR mod, PglD inh, ARNT TACC3 PPI, PDI inh)
O=C(N[C@@H]1CC[C@H](CCNC(=O)c2ccccc2F)O[C@H]1CO)c1ccc2c(c1)OCO2	none (no result: ALR inh, NRP1-CendR mod, PDI inh)
OCC[C@@H]1C[C@H](O)[C@@H](O)[C@@]2(CCCO2)O1	NRP1-CendR mod 24 (no result: ALR inh)
O=C(NCc1ccccc1Cl)C1CCCN(S(=O)(=O)c2cnc[nH]2)C1 (stereo unspecified)	ALR inh 94
CC(C(=O)N1CCN(c2ccc(Cl)cc2)CC1)c1ncc(C(F)(F)F)cc1Cl (stereo unspecified)	NRP1-CendR mod 47 (no result: ERp5 block)
CO[C@@H]1CN(C)C(=O)c2ccc(NC(C)=O)cc2OC[C@H](C)N(Cc2cc(F)ccc2F)C[C@H]1C	none (no result: ALR inh, NRP1-CendR mod, PDI inh)
Cc1cccc(S(=O)(=O)N2CC[C@@H]3[C@H](CO)N(C)c4ccc(C#Cc5ccc(F)cc5)cc4[C@@H]32)c1	ARNT TACC3 PPI 48.0 (no result: ALR inh, NRP1-CendR mod, PDI inh, ERp5 block)
Cc1ccc(S(=O)(=O)N2CC[C@@H]3[C@H]2c2cc(C#Cc4cccnc4)ccc2N(C)[C@H]3CO)cc1	none (no result: ALR inh, NRP1-CendR mod, PDI inh, ERp5 block)
NC(=O)[C@H]1[C@@H]2C(=O)O[C@@H](c3ccccc3)[C@@H](c3ccccc3)N2[C@@H](c2ccc(O)cc2)[C@]12C(=O)Nc1ccc(C#CC3(O)CCCCCC3)cc12	none (no result: ALR inh, NRP1-CendR mod, PglD inh, ARNT TACC3 PPI, PDI inh)
COc1cc(/C=C2/C(=O)N(c3ccc(C(=O)O)cc3)N=C2C)cc(OC)c1O	ALR inh 92.9, ARNT TACC3 PPI 11.9
O=C(NCCN1CCN(c2cccc(Cl)c2)CC1)C1CCCN(S(=O)(=O)c2cnc[nH]2)C1 (stereo unspecified)	ALR inh 96
Cn1c(CSCc2ccc(Cl)cc2)n[nH]c1=S	ALR inh 94.4
C[C@H]1CN([C@@H](C)CO)C(=O)c2cc(C#CCc3ccccc3)cnc2O[C@H]1CN(C)Cc1cccnc1	none (no result: ALR inh, NRP1-CendR mod, PDI inh)
CC(c1ccc(F)cc1)n1c(-c2ccc3ccccc3n2)n[nH]c1=S (stereo unspecified)	ALR inh 88.5
O=C(CSc1nc2ccccc2c(=O)n1-c1ccc(F)c(Cl)c1)Nc1cccc(S(=O)(=O)N2CCOCC2)c1	ALR inh 98 (no result: PglD inh)
COc1ccc(NC(=O)Nc2ccc3c(c2)C(=O)N([C@@H](C)CO)C[C@H](C)[C@H](CN(C)C(=O)NC2CCCCC2)O3)cc1	none (no result: ALR inh, NRP1-CendR mod, PDI inh)
C[C@H]1CCCCO[C@H](CN(C)Cc2ccc3c(c2)OCO3)[C@@H](C)CN([C@@H](C)CO)C(=O)c2cc(NS(=O)(=O)c3ccc(Cl)cc3)ccc2O1	none (no result: ALR inh, NRP1-CendR mod, PDI inh)
CC(=O)Nc1ccc(NC(C)=O)s1	ALR inh 87.0 (no result: ARNT TACC3 PPI, ERp5 block)
COc1ccc(S(=O)(=O)Nc2c(C(=O)O)[nH]c3ccccc23)cc1	ALR inh 91
COc1ccc(-c2oc3c(CC=C(C)C)c(O[C@@H]4O[C@H](CO)[C@@H](O)[C@H](O)[C@H]4O)cc(O)c3c(=O)c2O[C@@H]2O[C@@H](C)[C@H](O)[C@@H](O)[C@H]2O)cc1	none (no result: NRP1-CendR mod, PglD inh, ARNT TACC3 PPI, PDI inh, ERp5 block)
COc1ccc(Nc2ccc(Cl)cc2)c(C(=O)O)c1	ALR inh 99 (no result: PglD inh, ERp5 block)
O=C1NN(c2ccccc2)C(=O)/C1=C\c1coc2ccc(O)cc2c1=O	ALR inh 99.3 (no result: PglD inh)
CC(=O)Oc1ccc(-c2cc3ccccc3oc2=O)cc1	none
COc1ccccc1C(=O)n1nc(-c2ccco2)nc1SC	ALR inh 98.1 (no result: PglD inh)
Cc1ccn(CC(=O)N2CCCC(N3CCN(c4cccc(Cl)c4)CC3)C2)n1 (stereo unspecified)	ALR inh 99
CCOC(=O)C1(CCOc2ccccc2)CCN(Cc2ccc(O)c(Cl)c2)CC1	PDI inh 111
CO[C@@H]1CN(C)C(=O)c2cc(NC(=O)C3CC3)ccc2OC[C@H](C)N(Cc2cccc(F)c2)C[C@H]1C	none (no result: ALR inh, NRP1-CendR mod, PDI inh)
Cc1ccc(C(=O)/C=C/c2ccco2)c(O)c1	ALR inh 98 (no result: ERp5 block)
Cc1cnn(CCC(=O)NNC(=S)Nc2ccccc2)c1	ALR inh inconclusive (no result: PglD inh, ERp5 block)
CSc1nnc(-c2ccco2)c(-c2ccco2)n1	NRP1-CendR mod 29 (no result: ARNT TACC3 PPI)
O=C(O)c1ccccc1OC(=O)C12CC3CC(CC(C3)C1)C2	none (no result: PglD inh)
CC(C)CC(COCc1ccc([N+](=O)[O-])cc1)N1CCN(C(=O)c2ccc(C(F)(F)F)cc2)CCC1=O (stereo unspecified)	NRP1-CendR mod 23
Cc1c(C(=O)c2ccc(Cl)cc2[N+](=O)[O-])c2ccccn2c1CCC#N	ALR inh 95 (no result: PglD inh, ERp5 block)
O=C(O)c1cccc(Nc2nc(-c3cc4ccccc4oc3=O)cs2)c1	none
COc1cc2cc(Oc3ccc4ccc(=O)oc4c3)c(=O)oc2cc1OC(=O)/C=C/c1ccccc1	NRP1-CendR mod 26.6
Cc1ccc2c(C)c(C(=O)NCc3ccc(S(N)(=O)=O)cc3)oc2c1C	none (no result: PglD inh)
O=C(C[C@H]1CC[C@H]2[C@@H](COC[C@@H](O)CN2C(=O)c2ccccc2)O1)Nc1ccccc1	none (no result: ALR inh, NRP1-CendR mod, PDI inh)
O=C(c1ccc(CS(=O)(=O)c2ccc(Br)cc2)o1)N1CCN(c2ccccn2)CC1	none
CO[C@H]1CN(C)C(=O)c2cc(NC(=O)Nc3ccccc3)ccc2OC[C@H](C)N(C(=O)Nc2c(C)noc2C)C[C@H]1C	none (no result: ALR inh, NRP1-CendR mod, PDI inh)
O=C(/C=C/c1ccc(NC(=O)c2ccccc2-c2ccccc2C(=O)O)cc1)c1ccccc1	ALR inh 98, PDI inh inconclusive
CCCNC(=O)N1CC(=O)N2[C@H](CO)[C@@H](c3ccc(C#Cc4cccc(F)c4)cc3)[C@H]2C1	none (no result: ALR inh, NRP1-CendR mod, PglD inh, ARNT TACC3 PPI, PDI inh)
